Source: PubChem BioAssay (EPA / NIEHS)
Inconclusive results are not listed. Activity calls are given as the source filed them. The calls were made as follows: active = hit-call score of the fitted dose curve at least 0.9, where 1 is the maximum; inconclusive = response in the unintended direction; inactive = score below 0.9.

Target: Retinoic acid receptor RXR-alpha (Homo sapiens) (UniProt P19793)
Test: ATG_RXRa_TRANS: Attagene TRANS-FACTORIAL HepG2 Assay for human Retinoid X Receptor alpha (RXRa) (AID 2283012)
Description: ATG_TRANS is a cell-based, multiplexed-readout assay that uses HepG2, a human liver cell line, with measurements taken at 24 hours after chemical dosing in a 24-well plate.ATG_RXRa_TRANS is one of 30 assay component(s) measured or calculated from the ATG_TRANS assay. It is designed to make measurements of mRNA induction, a form of inducible reporter, as detected with fluorescence intensity signals by Reverse transcription polymerase chain reaction (RT-PCR) and Capillary electrophoresis technology.Data from the assay component ATG_RXRa_TRANS was analyzed into 1 assay endpoint. This assay endpoint, ATG_RXRa_TRANS, was analyzed in the positive analysis fitting direction relative to DMSO as the negative control and baseline of activity. Using a type of inducible reporter, measures of mRNA for gain-of-signal activity can be used to understand the reporter gene at the transcription factor-level as they relate to the gene RXRA. Furthermore, this assay endpoint can be referred to as a primary readout, because this assay has produced multiple assay endpoints where this one serves a reporter gene function. To generalize the intended target to other relatable targets, this assay endpoint is annotated to the nuclear receptor intended target family, where the subfamily is non-steroidal.
Human liver HepG2 cells are transiently transfected with multiple reporter transcription units (MRTUs) in 6-well plates using FuGene 6 reagent (Roche; 3 ml FuGene/1 mg DNA). The MRTU constructs are regulated by a cis-regulating element (promoter). […] A major difference between the CIS and TRANS system is that in CIS activities of endogenous TFs are measured, whereas the TRANS assay evaluates changes in activities of exogenous, chimeric NR-Gal4 proteins. […] At the end of 24 hour incubation, total RNA was isolated using TriZol reagent (Invitrogen). The isolated RNA is then reverse-transcribed using oligo(dT) primer and Mo-MLV reverse transcriptase (Invitrogen) with DNAse I (Ambion) treatment for 30 min. The one-tenth of the produced cDNA was amplified by PCR using Taq DNA polymerase (Invitrogen) and two reporter sequence-specific primers. The PCR products were fluorescently labeled by primer extension with 6-arboxyfluorescein (6-FAM) 5'-labeled reporter sequence-specific primer (2 min at 95 C, 20 s at 68 C and 10 min at 72 C) and these products were digested with 5U of HpaI (New England Biolabs) for 2h at 37 C. The fragments were purified using Qiaquick PCR columns (Qiagen), analyzed on an ABI 3130xL genetic analyzer (Applied Biosystems) with peak positions identified by using a set of X-rhodamine (ROX)-labeled MapMarker1000 molecular weight standards (BioVentures). The raw capillary electrophoresis data was processed using Attagraph software (Attagene).

Sequence of Retinoic acid receptor RXR-alpha (Homo sapiens) (P19793 whole entry, looked up): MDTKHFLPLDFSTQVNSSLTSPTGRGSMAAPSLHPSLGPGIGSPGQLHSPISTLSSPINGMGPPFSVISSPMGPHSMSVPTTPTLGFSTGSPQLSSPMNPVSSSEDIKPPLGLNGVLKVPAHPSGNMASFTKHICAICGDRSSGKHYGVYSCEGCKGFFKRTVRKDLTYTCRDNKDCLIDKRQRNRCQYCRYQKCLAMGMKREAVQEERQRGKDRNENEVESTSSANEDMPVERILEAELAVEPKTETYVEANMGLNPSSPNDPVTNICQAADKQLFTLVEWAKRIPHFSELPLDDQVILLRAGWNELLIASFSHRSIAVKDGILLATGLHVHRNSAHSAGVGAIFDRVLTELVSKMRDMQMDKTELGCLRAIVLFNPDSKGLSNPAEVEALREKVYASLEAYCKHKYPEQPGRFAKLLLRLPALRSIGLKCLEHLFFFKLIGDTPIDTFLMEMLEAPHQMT

outcome, inactive:
CC1COCc2cc3c(cc21)C(C)(C)C(C)C3(C)C (stereo not given), CCN(CC)CC, O=C1Cc2ccccc2N1c1c(Cl)cccc1Cl, COc1cccc(O)c1, COc1cc([N+](=O)[O-])ccc1N, O=C(c1cc(O)c(O)c(O)c1)c1ccc(O)c(O)c1O, Clc1ccc(Nc2nnc(Cc3ccncc3)c3ccccc23)cc1, CN(Cc1cnc2nc(N)nc(N)c2n1)c1ccc(C(=O)N[C@@H](CCC(=O)O)C(=O)O)cc1, O=C(C=C(O)C(F)(F)F)C(F)(F)F, Oc1ccc(Cc2ccccc2O)cc1, CCC(=O)O, CCC(C)c1ccccc1O (stereo not given), CCOC(=O)CN[C@@H](C(=O)N1CC[C@H]1C(=O)NCc1ccc(/C(N)=N/O)cc1)C1CCCCC1, CN(C)CCOC(c1ccccc1)c1ccccc1, CCC(C)c1nccnc1OC (stereo not given), CCCCC(CC)C(=O)OCCOCCOCCOCCOC(=O)C(CC)CCCC (stereo not given), COC(=O)C(F)(F)C(F)(F)C(F)(F)F, O=C(CC(=O)C(F)(F)C(F)(F)C(F)(F)F)c1cccs1, NNC(=O)CCCCC(=O)NN, NNc1nc(-c2ccc([N+](=O)[O-])cc2)cs1, C[N+](C)(CCCNS(=O)(=O)CCC(F)(F)C(F)(F)C(F)(F)C(F)(F)C(F)(F)C(F)(F)F)CC(=O)[O-], Oc1c(Cl)ccc(Cl)c1Cl, CCCCC(CC)C(=O)O (stereo not given), O=CC(F)(F)C(F)(F)C(F)(F)C(F)F, CCCCCCCCC(C)=O, CC1CCC(CO)CC1 (stereo not given), Nc1cc(Cl)c(-c2cc(Cl)c(N)cc2Cl)cc1Cl, CS(=O)(=O)c1ccc([C@@H](CC2CCCC2)C(=O)Nc2cnccn2)cc1Cl, CCCCCCOC(=O)c1ccc(O)cc1, CCc1cccc(CC)c1N(COC)C(=O)CS(=O)(=O)O, NCc1cccc(CN)c1, O=S(=O)(c1ccc(OCc2ccccc2)cc1)c1ccccc1O, CCCCCCCCCCCCOC(=O)c1cc(O)c(O)c(O)c1, O=C(Nc1cccc([N+](=O)[O-])c1)c1cc2ccccc2cc1O, Cc1ccccc1C(OCCN(C)C)c1ccccc1 (stereo not given), FC(F)(F)C1(F)C(F)(F)C(F)(F)C(F)(F)C(F)(C(F)(F)F)C1(F)F (stereo not given), CCCCCc1ccc(O)cc1, O=C(NCc1ncc(C(F)(F)F)cc1Cl)c1c(Cl)cccc1Cl, CC(C)(c1ccc(Oc2ccc(N)cc2)cc1)c1ccc(Oc2ccc(N)cc2)cc1, COC(O)c1ccccc1 (stereo not given)
